Several values for one entry are separate records, joined by “and”; a condition that tells them apart may be missing. Equal entries are not always repeated. The campaign covered roughly 5,500 compounds. About 2,000 (36%) were called active. Another 18% or so got no clear call; they are omitted. Cut-off read from the data, not from the text of the source: active = normalized growth mostly below about 0.91 (no sharp cut-off); inconclusive = no clear call, values can overlap the other calls; inactive = mostly above about 0.92. Some of the results follow.
Assay: chemical genetic growth profiling, strain panel (AID 1159580);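 note: tested at 20 µM; growth read once vehicle control cultures reached saturation at 30 °C; 1 = growth at the plate median or of vehicle wells; lower values mean less growth of the strain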
Conditions: S. cerevisiae deletion strains, growth OD

Measured: normalized growth

O=C(CCc1ccc(O)cc1)c1c(O)cc(O)cc1O[C@@H]1O[C@H](CO)[C@@H](O)[C@H](O)[C@H]1O
inactive: locus YAL021C, strain ccr4, active compounds read low 1.01 | locus YAL026C, strain drs2, active compounds read low 1.01 | locus YAL030W, strain snc1, active compounds read low 1.01 | locus YBL061C, strain skt5, active compounds read low 1.02 | locus YBR009C, strain hhf1, active compounds read low 1.02 | locus YBR021W, strain FUR4, active compounds read low 1.01 | locus YBR023C, strain chs3, active compounds read low 1.01 | locus YBR171W, strain sec66, active compounds read low 1.05 | locus YBR229C, strain ROT2, active compounds read low 1.02 | locus YBR231C, strain swc5, active compounds read low 1.02 | locus YBR279W, strain paf1, active compounds read low 1 | locus YCL011C, strain gbp2, active compounds read low 1.02 | locus YCL016C, strain dcc1, active compounds read low 1.02 | locus YCL029C, strain bik1, active compounds read low 0.982 | locus YCL061C, strain MRC1, active compounds read low 1.02 | locus YCL069W, strain vba3, active compounds read low 1.01 | locus YCR088W, strain abp1, active compounds read low 1.01 | locus YDL005C, strain med2, active compounds read low 1.02 | locus YDL035C, strain GPR1, active compounds read low 1.04 | locus YDL040C, strain nat1, active compounds read low 1.01 | locus YDL074C, strain BRE1, active compounds read low 1.05 | locus YDL101C, strain DUN1, active compounds read low 1.02 | locus YDL134C, strain PPH21, active compounds read low 1.06 | locus YDL185W, strain tfp1, active compounds read low 0.993 | locus YDL192W, strain arf1, active compounds read low 0.986 | locus YDR001C, strain nth1, active compounds read low 1.01 | locus YDR069C, strain doa4, active compounds read low 1.03 | locus YDR101C, strain arx1, active compounds read low 0.998 | locus YDR137W, strain rgp1, active compounds read low 0.993 | locus YDR159W, strain sac3, active compounds read low 1.03 | locus YDR162C, strain NBP2, active compounds read low 1.06 | locus YDR195W, strain ref2 0.997 | locus YDR297W, strain sur2, active compounds read low 1.02 | locus YDR318W, strain mcm21, active compounds read low 0.986 | locus YDR334W, strain swr1, active compounds read low 1.02 | locus YDR335W, strain msn5, active compounds read low 1.01 | locus YDR388W, active compounds read low 0.992 | locus YDR392W, strain spt3, active compounds read low 1.02 | locus YDR502C, strain sam2, active compounds read low 0.998 | locus YEL003W, strain gim4, active compounds read low 1.01 | locus YEL037C, strain rad23, active compounds read low 1.01 | locus YEL061C, strain CIN8 (second series), active compounds read low 1.01 | locus YEL061C, strain CIN8, active compounds read low 1.02 | locus YER015W, strain faa2, active compounds read low 1.02 | locus YER016W, strain bim1, active compounds read low 1.01 | locus YER110C, active compounds read low 0.981 | locus YER111C, strain swi4, active compounds read low 1.02 | locus YER155C, strain BEM2 (second series), active compounds read low 1.02 | locus YER155C, strain BEM2, active compounds read low 1 | locus YER167W, strain BCK2, active compounds read low 1.02 | locus YFR010W, strain ubp6, active compounds read low 1.01 | locus YGL078C, strain dbp3, active compounds read low 0.985 | locus YGL086W, strain mad1, active compounds read low 1.01 | locus YGL167C, strain pmr1, active compounds read low 1.03 | locus YGL173C, strain kem1, active compounds read low 1.02 | locus YGL227W, strain vid30, active compounds read low 1.02 | locus YGL240W, strain doc1, active compounds read low 1.02 | locus YGL248W, strain PDE1, active compounds read low 1.03 | locus YGL253W, strain hxk2, active compounds read low 1.02 | locus YGR135W, strain pre9, active compounds read low 1 | locus YGR252W, strain gcn5, active compounds read low 1.01 | locus YHR013C, strain ard1, active compounds read low 1.03 | locus YHR027C, strain rpn1, active compounds read low 1.02 | locus YHR030C, strain SLT2, active compounds read low 1.02 and 0.996 | locus YHR079C, strain IRE1 (second series), active compounds read low 1 | locus YHR079C, strain IRE1, active compounds read low 0.972 | locus YHR094C, strain hxt1, active compounds read low 0.988 | locus YHR129C, strain ARP1, active compounds read low 1.03 | locus YHR142W, strain chs7, active compounds read low 1.02 | locus YHR200W, strain rpn10, active compounds read low 1.02 | locus YIL066C, strain RNR3, active compounds read low 1.05 | locus YIL073C, strain SPO22, active compounds read low 1.01 | locus YIL125W, strain kgd1, active compounds read low 0.986 | locus YIR030C, strain dcg1, active compounds read low 0.973 | locus YJL092W, strain hpr5, active compounds read low 1.02 | locus YJL095W, strain BCK1 (second series), active compounds read low 1.01 | locus YJL095W, strain BCK1, active compounds read low 1.05 and 0.981 | locus YJL115W, strain asf1, active compounds read low 1.01 | locus YJL129C, strain trk1, active compounds read low 1.01 | locus YJL134W, strain LCB3, active compounds read low 1.01 | locus YJL154C, strain vps35, active compounds read low 1.01 | locus YJL164C, strain tpk1, active compounds read low 1.02 | locus YJL166W, strain qcr8, active compounds read low 1.02 | locus YJL168C, strain set2, active compounds read low 0.983 | locus YJL187C, strain SWE1 (second series), active compounds read low 1.03 | locus YJL187C, strain SWE1, active compounds read low 1.04 | locus YJR043C, strain POL32, active compounds read low 1.06 | locus YJR066W, strain TOR1, active compounds read low 0.942

— PubChem BioAssay AID1159580 (chemical genetic matrix, 2015)
